The list is not random: actives were taken first. Their share in the collection is about 17%.
ClpP mod – qHTS Assay for Activators of ClpP | ATP-dependent Clp protease proteolytic subunit (Bacillus subtilis (strain 168)), P80244 | purified B. subtilis ClpP, FRET peptide cleavage, 20 min | Potency, µM (top dose mostly 57.5 µM), without a hit: top-dose activity change, negative = active | 340,000 compounds, 1.9% hits; active = well fitted falling curve with a large enough effect; inconclusive = small, poorly fitted or top-dose-only effect; inactive = no such curve, though single readings can be large or run the other way; note: the source files actives as falling curves though it sought activators and does not explain the sign; nearly all actives have a fitted effect of over 65% in size
Target sequence (P80244 whole entry, looked up): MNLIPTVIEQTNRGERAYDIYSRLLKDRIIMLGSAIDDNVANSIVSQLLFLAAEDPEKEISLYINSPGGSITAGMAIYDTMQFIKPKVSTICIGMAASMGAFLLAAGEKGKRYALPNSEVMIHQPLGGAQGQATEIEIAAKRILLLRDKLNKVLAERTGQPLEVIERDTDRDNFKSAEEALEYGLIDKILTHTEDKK
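Purified B. subtilis ClpP, 10 microg/mL final in Tris/HCl pH8 with KCl, BSA, glycerol and Tween-20, cleaved an Abz/nitrotyrosine-quenched decapeptide. Fluorescence (ex 320, em 430) was read at 0 and 20 min at room temperature. Delta was normalized to 5.8 microM ADEP and DMSO/no-enzyme controls.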
TDP1 cell noCPT – qHTS for Inhibitors of human tyrosyl-DNA phosphodiesterase 1 (TDP1): qHTS in cells in absence of CPT; 420,000 compounds, 15% hits; Potency, µM (doses to about 46.2 µM), for inactives: at the highest dose activity change, negative = growth inhibition, usual class: inhibitors; DT40 Tdp1-/- hTDP1 cells, no CPT, ATP luminescence, 48 h; note: % is set by controls: 0 for no effect and ±100 for the full control effect; nearly all actives have a fitted effect of over 55% in size
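DT40 Tdp1-/-;hTDP1 cells, no CPT (DMSO vehicle only), 400 cells/well; compounds pin-transferred; ≥48 hr, 37 °C; CellTiter-Glo 30 min RT dark, luminescence read.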
DT40 TDP1 CPT – growth inhibition of DT40 Tdp1-/-;hTDP1 cells with camptothecin (screen for TDP1 inhibitors); chicken DT40 Tdp1-/-;hTDP1 cells + 20 nM CPT, ATP luminescence, 48 h; Potency, µM (highest dose often 46.2 µM), without a hit: top-dose activity change, negative = growth inhibition, usual class: inhibitors; AID 686979; 420,000 compounds, 12% hits; note: % is set by controls: 0 for no effect and ±100 for the full control effect; nearly all actives have a fitted effect of over 55% in size
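Cell growth measured by CellTiter-Glo luminescence after a minimum 48 h, 37 C compound exposure with 20 nM CPT in Tdp1-knockout DT40 cells stably expressing hTDP1, seeded 400/well; qHTS titration format.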
TDP1 block – inhibitors of human tyrosyl-DNA phosphodiesterase TDP1; AID 485290; 350,000 compounds, 0.28% hits; Q9NUW8; Potency, µM (doses to about 130 µM), for inactives: at the top dose activity change, negative = inhibition, actives largely listed as inhibitors; recombinant TDP1, AlphaScreen DNA substrate cleavage; note: % is set by controls: 0 for no effect and ±100 for the full control effect; nearly all actives have a fitted effect of over 40% in size
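Compounds were preincubated with Tdp1 (1 nM final) for 15 min at room temperature before substrate (15 nM final) started a 5 min reaction; beads (10 ug/ml final) were then added for 10 min before AlphaScreen detection.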
Active calls of the source: *; ? = inconclusive; / = no result shown; [ ] = remark or other dose. Unless noted, calls come from the whole dose curve; as a rule, active = well fitted curve in the direction sought with a large enough effect; inconclusive = small, poorly fitted or top-dose-only effect, or another doubt; inactive = no such curve, though single readings can be large; an effect the other way counts as inactive or inconclusive. Potency is the fitted concentration of half-maximal effect.

SMILES	ClpP mod	TDP1 cell noCPT	DT40 TDP1 CPT	TDP1 block
Cc1ccccc1C(=O)Nc1ccc(S(=O)(=O)NCC2CCCO2)cc1 (configuration not stated)	-1.6%	13µM*	10.3µM*	/
CO[C@H]1C[C@@H]2CC[C@@H](C)[C@@](O)(O2)C(=O)C(=O)N2CCCC[C@H]2C(=O)OC([C@H](C)C[C@@H]2CC[C@@H](O)[C@H](OC)C2)CC(=O)[C@H](C)/C=C(\C)[C@@H](O)[C@@H](OC)C(=O)[C@H](C)C[C@H](C)/C=C/C=C/C=C/1C (some centres not stated)	/	0.0092µM*	0.0103µM*	13.4%
CCCCNC(=O)c1nc(C2CCN(S(=O)(=O)c3ccc(S(C)(=O)=O)cc3)CC2)oc1-c1ccccc1	-10.4%	13µM*	5.8µM*	/
COc1ccc(N2CCN(C(=O)c3cc4c(-c5ccc(Cl)cc5)nn(C)c4s3)CC2)cc1	3.5%	16.4µM*	?	7.8%
CCOc1ccc(S(=O)(=O)N2CCCC(C(=O)NCc3ccncc3)C2)cc1 (configuration not stated)	0.3%	?	?	5.5%
COc1ccc(CNC(=O)c2cnc3sc(N4CCCC4)nn3c2=O)cc1OC	15.8µM*	?	9.2µM*	1.9%
CC(C)OC(=O)c1cc(C(=O)OC(C)C)cc([N+](=O)[O-])c1	/	-6.5%[92.5 µM]	5.0%[92.5 µM]	/
O=C(NNC(=S)Nc1ccc(F)cc1)c1cccc([N+](=O)[O-])c1	/	-3.0%	-8.3%	8.9%
NC(Cc1ccc(Cl)cc1)c1csc(Nc2ccc(C(F)(F)F)cn2)n1 (configuration not stated)	-9.3%	9.2µM*	9.2µM*	/
CCOc1ccc2c(c1)N(C(=O)CN1C(=O)CCC1=O)C(C)(C)C=C2C	31.6µM*	?	?	-1.0%
Cc1cccc(C)c1-n1nnnc1SCc1nc(N)nc(N(C)C)n1	-30.0%	2.06µM*	2.31µM*	/
O=[N+]([O-])c1ccc2oc(C(O)c3cccc(Cl)c3)cc2c1 (configuration not stated)	/	11.6µM*	?	/
CCc1ccc(NC(=O)CCNC(=O)Cn2ccc3ccccc3c2=O)cc1	/	-12.5%	2.7%	/
CC(C)Oc1ccc2c(c1)OC(c1ccccc1)(C(F)(F)F)NC2=O (configuration not stated)	2.5%	25.9µM*	?	0.0%
Nc1nc(Cl)cc(N2CCC(c3cc(-c4ccc(Cl)cc4Cl)n[nH]3)CC2)n1	-1.2%	4.11µM*	4.11µM*	6.4%
Cc1cc(C)c(S(=O)(=O)Nc2ccc(Cl)cn2)c(C)c1	-1.4%	-3.8%	27.4%	/
COc1ccc(C2=C(C)C(N3CCC(C(=O)Nc4ccccc4F)CC3)=NS2(=O)=O)cc1	-0.8%	?	?	/
Cc1ccc(C(=O)/C=C/c2ccccc2)o1	0.9%	14.6µM*	?	5.7%
CC(=O)Cn1cnc2c(cnn2-c2ccc(C)c(C)c2)c1=O	-10.8%	?	?	/
Cc1ccc(C(=O)O/N=C\c2ccc(N3CCCCC3)c([N+](=O)[O-])c2)cc1	0.2%	13µM*	?	11.8%
NC(=O)c1c(NC(=O)CS(=O)(=O)c2ccc(Cl)cc2)sc2c1CCCCC2	0.2%	16.4µM*	23.1µM*	5.2%
O=C(NCCCN1CCN(c2ccccc2F)CC1)Nc1ccccc1[N+](=O)[O-]	1.3%	-7.5%	-28.6%	3.4%
CC(C)C[C@@H](COCc1ccc(C(F)(F)F)cc1)N1CCN(C(=O)c2ccc(C(F)(F)F)cc2)CCC1=O	4.3%	?	?	/
CCN1CCN(Cc2ccc(NC(=O)c3ccc(C)c(NC(=O)c4ccc5n[nH]nc5c4)c3)cc2C(F)(F)F)CC1	-5.7%	-0.9%	-0.7%	5.0%
COc1cccc2sc(=NC(=O)CS(=O)(=O)c3ccc(F)cc3)n(C)c12	-5.9%	11.6µM*	?	/
SMILES	ClpP mod	TDP1 cell noCPT	DT40 TDP1 CPT	TDP1 block
CN(C)c1ccc2nc3ccc(=O)cc-3sc2c1	-3.5%	1.64µM*	1.64µM*	/
CC(C)(C)NCC(O)Cn1cc(C=O)c2ccccc21 (configuration not stated)	-1.9%	-1.1%	-6.5%	-2.7%
COc1c(N2CCN(C(=S)Nc3ccc(F)cc3)C(C)C2)c(F)cc2c(=O)c(C(=O)O)cn(C3CC3)c12 (configuration not stated)	-13.4%	-23.1%	-2.6%	0.0%
Cc1noc(C)c1-c1nc(N2CCNCC2)c2ccccc2n1	/	?	?	-5.7%[56.1 µM]
C=CCNc1ncnc2c1cnn2-c1ccc(C)cc1C	-20.3%	?	-4.2%	2.1%
O=C(CN1C(=O)NC2(CCCCCC2)C1=O)NCc1ccccc1	-0.2%	-20.2%	-36.5%	0.6%
CCOC(=O)CC(NC(=O)c1cc2cc(OC)ccc2oc1=O)c1ccc(OC)cc1 (configuration not stated)	-18.5%	-6.2%	?	-0.6%
O=C(NCCSCc1ccccc1Cl)C1CCN(S(=O)(=O)Cc2ccccc2)CC1	-1.5%	?	5.5%	-2.9%
O=C(NCc1ccc(Cl)cc1)c1ccc(CNS(=O)(=O)c2ccc(F)cc2)cc1	2.1%	-4.3%	-19.5%	4.7%
Cc1cc(SCC(=O)Nc2nsc(-c3ccc(C(C)(C)C)cc3)n2)nc2ccccc12	-23.4%	-99.4%	?	-2.1%
Cc1c(OCC(=O)NC2CC(C)(C)NC(C)(C)C2)ccc2c1oc(=O)c1ccccc12	3.9%	11.6µM*	?	-0.1%
Cn1ccnc1SCC(=O)Nc1nc2c(F)c(F)c(F)cc2s1	1.3%	?	?	-6.1%
c1ccc(-c2ccc(N3CC[C@@]4(CCCNC4)C3)cc2)cc1	/	20.6µM*	18.4µM*	/
Cn1c(SCC(=O)NCCc2ccccc2)ncc(C(=O)Nc2ccc(F)cc2)c1=O	1.2%	?	?	/
CN1CCN(c2ccc([N+](=O)[O-])cc2NC(=O)c2cccs2)CC1	-3.1%	23.1µM*	?	3.8%
Cc1ccc2c(c1)C(=O)N1[C@H]3c4ccccc4OC[C@@H]3[C@H](c3ccccc3)[C@]1(C)C(=O)N2	-15.1%	?	?	2.0%
CC1CCN(S(=O)(=O)c2ccc3nc(NCc4ccc(F)cc4)ccc3c2)CC1	4.8%	13µM*	13µM*	-2.6%
O=C(NCc1ccccc1)C1CCN(C(=O)c2cnn(-c3ccccc3)c2-n2cccc2)CC1	-3.3%	-18.7%	-29.6%	1.0%

Screening data from PubChem BioAssay.
